# This excerpt belongs to a sample that is enriched for the strongest signals.
# B1: SP16664D-bth-476-27-476 (Bacteroides thetaiotaomicron) (protein)
# chain: DDLEVGKNIDESAYSGIYENNAYLRDGKSNLVSKVVELHGETYATTVKMGLSKTPNTATSAKVKIDAAYLETYNKAHNTDFALYPQDLVTFANEGILTVNANTKSAEVEMTIRAGEGLQEDKTYAIPVAISDQSSDITIKDEDAKHCIYLVKDMRNAGDAYKGEGVMQGYLFFEVNDVNPLNTLSFQLENGKLLWDVVVLFAANINYDAEAGRPRVQCNPNVQYLLDNNETLLQPLRRRGVKVLLGLLGNHDITGLAQLSEQGAKDFAREVAQYCKAYNLDGVNYDDEYSNSPDLSNPSLTNPSTAAAARLCYETKQAMPDKLVTVFDWGQMYGVATVDGVDAKEWIDIVVANYGSAAYPIGQMTKKQCSGISMEFNLGGGGSLSASKAQSMIDGGYGWFMGFAPSPAKYGSVFSRLQGGGEVLYGSNVAAPTIFYKKNDPTPYKYPDDL
# How the values were obtained:
# Assay in all cases: glycan array binding signal (z-score within array); higher = stronger binding
# Conditions in all cases: glycan notation: IUPAC condensed, linker removed
# [1] = target: Gal(b1-4)GlcNAc(b1-3)Gal(b1-4)GlcNAc(b1-3)GalNAc
# Outline: (§1)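 Arrays were curated from the Consortium for Functional Glycomics database, 3228 in total, and kept only where the protein sequence was available. Binding is expressed as a within-array Z-score. This score was averaged across arrays of the same protein sequence at different concentrations or buffers and across linkers, and negative values can be read as non-binding.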
# [2] = target: Gal(b1-4)GlcNAc(b1-3)Gal(b1-4)GlcNAc(b1-3)[Gal(b1-4)GlcNAc(b1-3)Gal(b1-4)GlcNAc(b1-6)]GalNAc
# Outline: as §1
# [3] = target: Gal(b1-4)GlcNAc(b1-6)GalNAc
# Outline: as §1
# Gal6S(b1-4)Glc6S = target: Gal6S(b1-4)Glc6S
# Outline: as §1
# GalNAc(b1-3)Gal = target: GalNAc(b1-3)Gal
# Outline: as §1
# GalNAc3S(b1-4)GlcNAc = target: GalNAc3S(b1-4)GlcNAc
# Outline: as §1
# GlcA(b1-3)GlcNAc = target: GlcA(b1-3)GlcNAc
# Outline: as §1
# [4] = target: GlcNAc(a1-4)Gal(b1-4)GlcNAc(b1-3)Gal(b1-4)GlcNAc
# Outline: as §1
# [5] = target: GlcNAc(a1-4)Gal(b1-4)GlcNAc(b1-3)Gal(b1-4)GlcNAc(b1-3)Gal(b1-4)GlcNAc
# Outline: as §1
# [6] = target: GlcNAc(b1-3)Gal(b1-4)GlcNAc(b1-3)Gal(b1-4)GlcNAc
# Outline: as §1
# [7] = target: GlcNAc(b1-3)Gal(b1-4)GlcNAc(b1-3)Gal(b1-4)GlcNAc(b1-3)Gal(b1-4)GlcNAc(b1-2)Man(a1-3)[GlcNAc(b1-3)Gal(b1-4)GlcNAc(b1-3)Gal(b1-4)GlcNAc(b1-3)Gal(b1-4)GlcNAc(b1-2)Man(a1-6)]Man(b1-4)GlcNAc(b1-4)[Fuc(a1-6)]GlcNAc
# Outline: as §1
# [8] = target: GlcNAc(b1-3)[GlcNAc(b1-6)]Gal(b1-4)GlcNAc
# Outline: as §1
# Neu5Ac(a2-3)Gal = target: Neu5Ac(a2-3)Gal
# Outline: as §1
# [9] = target: Neu5Ac(a2-3)Gal(b1-3)GalNAc6S
# Outline: as §1
# [10] = target: Neu5Ac(a2-3)Gal(b1-4)GlcNAc(b1-3)Gal(b1-4)[Fuc(a1-3)]GlcNAc
# Outline: as §1
# [11] = target: Neu5Ac(a2-3)Gal(b1-4)[Fuc(a1-3)]GlcNAc(b1-3)GalNAc
# Outline: as §1
# [12] = target: Neu5Ac(a2-3)Gal(b1-4)[Fuc(a1-3)]GlcNAc(b1-6)[Gal(b1-3)]GalNAc
# Outline: as §1
# [13] = target: Neu5Ac(a2-6)Gal(b1-4)GlcNAc(b1-2)Man
# Outline: as §1
# [14] = target: Neu5Ac(a2-6)Gal(b1-4)GlcNAc(b1-2)Man(a1-3)Man(b1-4)GlcNAc(b1-4)GlcNAc
# Outline: as §1
# [15] = target: Neu5Ac(a2-6)Gal(b1-4)GlcNAc(b1-2)Man(a1-3)[Gal(b1-4)GlcNAc(b1-2)Man(a1-6)]Man(b1-4)GlcNAc(b1-4)GlcNAc
# Outline: as §1
# [16] = target: Neu5Ac(a2-6)Gal(b1-4)GlcNAc(b1-2)Man(a1-6)[Man(a1-3)]Man(b1-4)GlcNAc(b1-4)GlcNAc
# Outline: as §1
# [17] = target: Neu5Ac(a2-6)Gal(b1-4)GlcNAc(b1-2)[Neu5Ac(a2-6)Gal(b1-4)GlcNAc(b1-4)]Man(a1-3)[GlcNAc(b1-4)][Neu5Ac(a2-6)Gal(b1-4)GlcNAc(b1-2)[Neu5Ac(a2-6)Gal(b1-4)GlcNAc(b1-6)]Man(a1-6)]Man(b1-4)GlcNAc(b1-4)GlcNAc
# Outline: as §1
# [18] = target: Neu5Ac(a2-6)Gal(b1-4)GlcNAc(b1-3)Gal(b1-4)GlcNAc(b1-2)Man(a1-3)[Neu5Ac(a2-6)Gal(b1-4)GlcNAc(b1-3)Gal(b1-4)GlcNAc(b1-2)Man(a1-6)]GalNAc
# Outline: as §1
# [19] = target: Neu5Ac(a2-6)Gal(b1-4)GlcNAc(b1-6)[Gal(b1-3)GlcNAc(b1-3)]Gal(b1-4)Glc
# Outline: as §1
# Neu5Ac(a2-6)GalNAc = target: Neu5Ac(a2-6)GalNAc
# Outline: as §1
# [20] = target: Neu5Ac(a2-6)GalNAc(b1-4)GlcNAc6S
# Outline: as §1
# [21] = target: Neu5Ac(a2-8)Neu5Ac(a2-8)Neu5Ac(a2-3)[GalNAc(b1-4)]Gal(b1-4)Glc
# Outline: as §1
# [22] = target: Neu5Gc(a2-8)Neu5Ac(a2-3)Gal(b1-4)GlcNAc
# Outline: as §1
binder,measurement,setting,value
B1,glycan array binding signal (z-score),[1],-0.091
same,glycan array binding signal (z-score),[2],-0.045
same,glycan array binding signal (z-score),[3],-0.123
same,glycan array binding signal (z-score),Gal6S(b1-4)Glc6S,0.344
same,glycan array binding signal (z-score),GalNAc(b1-3)Gal,-0.159
same,glycan array binding signal (z-score),GalNAc3S(b1-4)GlcNAc,-0.345
same,glycan array binding signal (z-score),GlcA(b1-3)GlcNAc,-0.153
same,glycan array binding signal (z-score),[4],-0.259
same,glycan array binding signal (z-score),[5],-0.185
same,glycan array binding signal (z-score),[6],0.054
same,glycan array binding signal (z-score),[7],-0.18
same,glycan array binding signal (z-score),[8],-0.212
same,glycan array binding signal (z-score),Neu5Ac(a2-3)Gal,-0.156
same,glycan array binding signal (z-score),[9],-0.227
same,glycan array binding signal (z-score),[10],0.058
same,glycan array binding signal (z-score),[11],0.765
same,glycan array binding signal (z-score),[12],9.86
same,glycan array binding signal (z-score),[13],-0.235
same,glycan array binding signal (z-score),[14],-0.117
same,glycan array binding signal (z-score),[15],2.55
same,glycan array binding signal (z-score),[16],3.75
same,glycan array binding signal (z-score),[17],2.38
same,glycan array binding signal (z-score),[18],1.28
same,glycan array binding signal (z-score),[19],-0.349
same,glycan array binding signal (z-score),Neu5Ac(a2-6)GalNAc,-0.006
same,glycan array binding signal (z-score),[20],-0.065
same,glycan array binding signal (z-score),[21],2.53
same,glycan array binding signal (z-score),[22],-0.114
